# Screen size: about 5,900 compounds; about 100 (1.7%) were called active.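 How the source made its calls: active means binding response below 72% of control, or above a set upper limit, though filed actives all read lower; inactive means the rest.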 Only a selection was taken, and actives are over-represented in it overall.
# Target: Mitogen-activated protein kinase kinase kinase 3 (Homo sapiens) (UniProt Q99759)
# Assay: blockers of MEK5-MEKK3 PB1 association – biochemical, bead multiplex flow cytometry, single concentration, wildtype, confirmation (AID 1894);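 further: 100% = DMSO only wells and 0% = binding blocked by excess unlabeled MEK5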
# Settings: Alexa488-MEK5 binding to MEKK3, at 10 µM, hits give low values
# Sequence of Mitogen-activated protein kinase kinase kinase 3 (Homo sapiens) (Q99759 whole entry, looked up): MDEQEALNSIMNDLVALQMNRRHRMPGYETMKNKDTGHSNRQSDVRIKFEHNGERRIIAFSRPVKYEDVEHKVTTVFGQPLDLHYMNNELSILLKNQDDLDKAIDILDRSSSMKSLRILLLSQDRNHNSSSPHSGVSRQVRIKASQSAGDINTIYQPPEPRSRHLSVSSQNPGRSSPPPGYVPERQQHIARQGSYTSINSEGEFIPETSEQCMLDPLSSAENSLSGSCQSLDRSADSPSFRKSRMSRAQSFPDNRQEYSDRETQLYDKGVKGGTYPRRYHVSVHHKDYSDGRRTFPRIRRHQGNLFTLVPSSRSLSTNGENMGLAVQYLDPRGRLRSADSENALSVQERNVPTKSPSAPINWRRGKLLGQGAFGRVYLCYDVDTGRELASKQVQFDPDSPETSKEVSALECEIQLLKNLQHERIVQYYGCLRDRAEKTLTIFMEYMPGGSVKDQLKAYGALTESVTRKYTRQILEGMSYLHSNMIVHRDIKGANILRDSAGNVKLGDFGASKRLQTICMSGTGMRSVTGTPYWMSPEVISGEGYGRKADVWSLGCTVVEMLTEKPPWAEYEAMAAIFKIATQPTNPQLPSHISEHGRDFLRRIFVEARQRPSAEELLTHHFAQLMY
row,SMILES,binding response (% of control)
1,CC1CCN(C2=NC(=O)/C(=C/c3cn[nH]c3-c3ccccc3)S2)CC1,91% (inactive)
2,CCOC(=O)c1c(NC(=O)c2ccc(S(=O)(=O)N(C)CC3CCCO3)cc2)sc2c1CC(C)(C)NC2(C)C (stereo not drawn),99% (inactive)
3,O=C(NCCC1=CCCCC1)c1ccc(Cl)c([N+](=O)[O-])c1,106% (inactive)
4,Cc1cccc(/C=N/NC(=O)CNc2cccc3ccccc23)n1,110% (inactive)
5,COC(=O)c1cc(NC(=O)c2cc(C(C)(C)C)nn2Cc2cccc(C)c2)ccc1N1CCOCC1,99% (inactive)
6,C=CCN1C=C2C(=O)C(C)(OC(=O)CCc3ccccc3)C(=O)C=C2C=C1c1ccc(C#N)cc1 (stereo not drawn),103% (inactive)
7,Cc1ccccc1C(=O)NNC(=O)CN1C(=O)c2ccccc2C1=O,93% (inactive)
8,COc1cc(Br)c(-c2sc(Nc3ccccc3)n[n+]2-c2ccccc2)cc1OC,102% (inactive)
9,COc1ccc(C(=O)C[n+]2ccc(C)cc2)cc1,103% (inactive)
10,CCN(CC)CCOCCOc1ccc(Cl)c2ccccc12,107% (inactive)
11,COC(=O)CCc1sc(Nc2ccc(Br)cc2)nc1-c1ccc(OC)cc1,106% (inactive)
12,O=C(c1ccco1)N1CCN(c2cccc(Cl)c2)CC1,100% (inactive)
13,N/C(=N\OS(=O)(=O)c1cccc([N+](=O)[O-])c1)c1ccncc1,104% (inactive)
14,COc1cc2c(cc1OC)CN(C(=O)c1ccc(S(=O)(=O)N3CCCCCC3)cc1)CC2,100% (inactive)
15,CCN(CC)CCCNC(=O)c1ccc2c(=O)n(Cc3ccc4c(c3)OCO4)c(=S)[nH]c2c1,101% (inactive)
16,O=C(NC1CCN(Cc2ccccc2)CC1)c1ccc(Oc2cc(Cl)cc(Cl)c2)o1,97% (inactive)
17,O=C(NCCCN1CCCCCC1)C1CC(=O)N(C2CCCC2)C1 (stereo not drawn),2% (active)
18,COc1cccc(NC(=S)NCc2ccccn2)c1,96% (inactive)
19,O=C(NCCCN1CCN(c2ccc(F)cc2)CC1)Nc1ccc([N+](=O)[O-])cc1,107% (inactive)
20,Cc1cn(COC/C=C/c2ccccc2)c(=O)[nH]c1=O,105% (inactive)
21,CN(CC(=O)Nc1cccc(F)c1)CC(=O)Nc1cccc([N+](=O)[O-])c1,103% (inactive)
22,CN(C)CCCNC(=S)N1CCN(c2nc(-c3ccccc3)cs2)CC1,102% (inactive)

row,SMILES,binding response (% of control)
1,COc1ccccc1N=C(C)C1=C(O)COC1=O,102% (inactive)
2,O=C(CC1SCCNC1=O)Nc1ccc(Cl)c(Cl)c1 (stereo not drawn),106% (inactive)
3,O=C(O)c1cccnc1NC1CCCC1,108% (inactive)
4,C/C(=N\NC(=O)CNC(=O)C(c1ccccc1)c1ccccc1)c1ccc(C)cc1,108% (inactive)
5,CN(C)c1ccc(/C=C2\NC(=S)N(Cc3ccccc3)C2=O)cc1,99% (inactive)
6,COc1ccc(SC[C@H](Cc2ccccc2)N2CCN(CCc3ccccc3)CCC2=O)cc1,107% (inactive)
7,CCOC(=O)c1cc2c(nc1NC(=S)Nc1ccccc1)CC(C)(CC)OC2 (stereo not drawn),102% (inactive)
8,O=C(O)C1CCN(c2ccc([N+](=O)[O-])cc2[N+](=O)[O-])CC1,102% (inactive)
9,Cn1ccc(=Nc2ccc(NC(=O)c3ccc(N=c4ccn(C)c5ccc([N+](=O)[O-])cc45)cc3)cc2)cc1,105% (inactive)
10,CCc1nnc(NC(=O)c2sc3nc(C)cc(COC)c3c2N)s1,105% (inactive)
11,O=C(CN1CCN(C(=O)c2ccco2)CC1)Nc1ccc(Cl)c(C(F)(F)F)c1,104% (inactive)
12,CN1C(=O)/C(=C\c2ccc(-c3ccccc3)o2)SC1=S,70% (active)
13,Cc1cccc(CSc2nnc(C)c(=O)n2N)c1,103% (inactive)
14,Cc1nn(-c2ccccc2)c(C)c1NC(=O)CCl,97% (inactive)
15,COc1ccc(C(=O)NCC(=O)N/N=C/c2ccc([N+](=O)[O-])o2)cc1OC,93% (inactive)
16,O=C(O)CCCC(=O)Nc1ccc(Oc2cccc(C(F)(F)F)c2)nc1,105% (inactive)
17,CSCC[C@H](NC(=O)CCCn1nnc2ccccc2c1=O)C(=O)O,102% (inactive)
18,O=c1[nH]c(=S)[nH]c2[nH]c(=S)[nH]c12,100% (inactive)
19,O=C(NNc1c2ccccc2nc2ccccc12)c1cc2ccccc2cc1O,51% (active)
20,CN(C)CCCNC(=O)c1cc(C(=O)Cc2ccc(Cl)cc2)c[nH]1,98% (inactive)
21,Cc1nc2cc(S(=O)(=O)C(F)(F)F)ccc2s1,101% (inactive)
22,O=C(O)c1cc(Cl)c(Cl)cc1C(=O)Nc1cccc2ncccc12,102% (inactive)

row,SMILES,binding response (% of control)
1,Cc1ccc(S(=O)(=O)/N=S(\C)C(C)C)cc1 (stereo not drawn),101% (inactive)
2,COc1ccc(C2CC(=O)Nc3cc(C)c(C)cc32)c(OC)c1OC (stereo not drawn),104% (inactive)
3,Cc1[nH]c2ccc(S(N)(=O)=O)cc2c1C,100% (inactive)
4,Cn1c(=NC(=O)CSCC(=O)N2CCCCC2)sc2ccccc21,104% (inactive)
5,Cc1ccc(C(=O)NC(=S)Nc2ccc3[nH]c(=O)[nH]c3c2)cc1C,100% (inactive)
6,Cc1cccc(OCCNC(=O)CSc2ccc(C(F)(F)F)cc2[N+](=O)[O-])c1,104% (inactive)
7,COCC(C)NC(=O)COc1nncc2ccccc12 (stereo not drawn),95% (inactive)
8,O=C(NC1CCN(Cc2ccccc2)CC1)c1cc(Br)c(Br)[nH]1,110% (inactive)
9,COc1cccc(OCC(=O)NNC(=O)c2cnccn2)c1,101% (inactive)
10,CCn1cc(CN2CCC(C(=O)Nc3cccc(-c4cccc(Cl)c4)c3)CC2)cn1,116% (inactive)
11,COc1cc(-c2nnc(Cn3cc(C(F)(F)F)ccc3=O)o2)cc(OC)c1OC,102% (inactive)
12,CC(C)(C)NC(=O)c1cccc(NC(=O)Cc2ccc(Br)cc2)c1,101% (inactive)
13,O=C(NCCN1CCOCC1)[C@H](Cc1ccccc1)N1C(=O)c2ccccc2C1=O,100% (inactive)
14,N=C1/C(=C/c2cccn2-c2cccc([N+](=O)[O-])c2)C(=O)N=C2SC=CN12,100% (inactive)
15,O=C(O)/C=C\C(=O)Nc1ccc(OCc2ccccc2)cc1,98% (inactive)
16,O=C(Nc1ccc2ccccc2c1)Nc1ccc2snnc2c1,105% (inactive)
17,CCCCN1C(=O)/C(=C(/C#N)C(N)=O)c2ccccc21,99% (inactive)
18,CN(C)CC(O)COc1ccc(C(C)(C)c2ccc(OCC(O)CN(C)C)cc2)cc1 (stereo not drawn),111% (inactive)
19,COc1cccc(OC)c1C(=O)Nc1ccc(Cc2ccncc2)cc1,101% (inactive)
20,COC(=O)c1c(NC(=O)COC(=O)[C@@H](NS(=O)(=O)c2ccccc2)C(C)C)sc2c1CCC2,102% (inactive)
21,CNC(=O)/C(=C\C=C\c1ccccc1)NC(=O)c1ccc([N+](=O)[O-])cc1,107% (inactive)
22,CC(C)CC(=O)NC(=S)Nc1cc(C(=O)O)ccc1Cl,104% (inactive)

row,SMILES,binding response (% of control)
1,CCOC(=O)N1CCN(CC(=O)n2c(C)c(C)c3ccccc32)CC1,97% (inactive)
2,COc1ccccc1OCCNCC(O)COc1cccc2[nH]c3ccccc3c12 (stereo not drawn),100% (inactive)
3,CCC(C)OC(=O)C(C)Oc1ccc(-c2ccccc2)cc1 (stereo not drawn),108% (inactive)
4,COc1ccccc1N1CCN(CCCCOc2ccc(F)cc2)CC1,103% (inactive)
5,Cn1c2ccccc2c(=O)c2c(=O)n(Cc3ccco3)c(COc3ccccc3)nc21,100% (inactive)
6,O=C(Nc1cccnc1)c1cc(Cl)ccc1Cl,106% (inactive)
7,CCOc1ccc(S(=O)(=O)NCCCn2ccnc2)cc1NC(C)=O,97% (inactive)
8,CN(c1ccccc1)c1ccc(/C=c2\s/c(=C(/C#N)C(=O)C(C)(C)C)n(Cc3ccco3)c2=O)cc1,69% (active)
9,C[C@H]1CCC(=O)N([C@H](CSc2ccccc2)Cc2ccccc2)CC1,108% (inactive)
10,C#CCOCCOCCOCCNc1nc(N2CCN(C(=O)C([C@@H](C)CC)n3cc(C(N)COC(=O)C(F)(F)F)nn3)CC2)nc(N2CCN(C(=O)[C@H](CCCCN)n3cc(C(N)CC(C)C)nn3)CC2)n1 (stereo partly drawn),106% (inactive)
11,CC(C)c1ccc(C(=O)NCCCc2ccccc2)cc1,98% (inactive)
12,C/C(CC(=O)NC(C)(C)C)=N\NC(=O)c1ccco1,100% (inactive)
13,Cc1c(S(=O)(=O)NCc2ccccc2)c(=O)n(C)c(=O)n1C,101% (inactive)
14,C=CCn1c(=S)sc2c(=O)[nH]c(C)nc21,107% (inactive)
15,CCC(=C/c1sc2ccc3ccccc3c2[n+]1C)/C=C1\Sc2ccc3ccccc3c2N1C,29% (active)
16,Cc1ccc(CNC(=O)Cn2c(=O)c3sccc3n(Cc3cccc([N+](=O)[O-])c3)c2=O)cc1,102% (inactive)
17,Cc1cccc(-c2ncc(CN3CCC(CO)(CCCc4ccccc4)CC3)cn2)c1,107% (inactive)
18,COc1ccc(S(=O)(=O)Nc2ccc3oc(C)c(C(C)=O)c3c2)cc1,100% (inactive)
19,COc1ccccc1NC(=S)N1CCN(c2ccc(F)cc2)CC1,102% (inactive)
20,O=C(CSc1ccc(-c2ccc(F)cc2)nn1)Nc1ccc2c(c1)OCCO2,104% (inactive)
21,O=C(c1cnn(-c2ccc(Cl)cc2)c1)c1ccccc1O,110% (inactive)
22,Cc1cc(C)c(NC(=O)C[N+](C)(C)CC(O)COc2cccc3ccccc23)c(C)c1 (stereo not drawn),108% (inactive)
